# Laboratory results published in paper PMC11006913.
# Residue numbers refer to the chain shown, from its start.
# Tests used:
# Experiment in all cases: PBM; 200 nM protein, PBS
# Details in all cases: dsDNA, one strand shown
# NKX2-4 [1] = target: T1, NKX2-4 (Homo sapiens, UniProt Q9H2Z4 175-261, P217L)
# T1 sequence: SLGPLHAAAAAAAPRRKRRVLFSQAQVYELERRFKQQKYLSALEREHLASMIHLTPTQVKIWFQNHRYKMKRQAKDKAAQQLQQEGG
# NKX2-4 [2] = target: T2, NKX2-4 (Homo sapiens, UniProt Q9H2Z4 175-261, T231S)
# T2 sequence: T1 sequence with L43P, T57S
# NKX2-4 [3] = target: T3, NKX2-4 (Homo sapiens, UniProt Q9H2Z4 175-261)
# T3 sequence: T1 sequence with L43P
# NKX2-4 [4] = target: T4, NKX2-4 (Homo sapiens, UniProt Q9H2Z4 175-261, R246Q)
# T4 sequence: T1 sequence with L43P, R72Q
Sequence,binding signal (NKX2-4 [1]),binding signal (NKX2-4 [2]),binding signal (NKX2-4 [3]),binding signal (NKX2-4 [4])
TCCACTCA,"12.4 upbm affinity estimate (log intensity, higher = more binding, comparable within an allelic series)","12.8 upbm affinity estimate (log intensity, higher = more binding, comparable within an allelic series)","12.3 upbm affinity estimate (log intensity, higher = more binding, comparable within an allelic series)","12.8 upbm affinity estimate (log intensity, higher = more binding, comparable within an allelic series)"
AACTCTTG,"11.7 upbm affinity estimate (log intensity, higher = more binding, comparable within an allelic series)","11.8 upbm affinity estimate (log intensity, higher = more binding, comparable within an allelic series)","11.6 upbm affinity estimate (log intensity, higher = more binding, comparable within an allelic series)","12 upbm affinity estimate (log intensity, higher = more binding, comparable within an allelic series)"
AGAGCACT,"12 upbm affinity estimate (log intensity, higher = more binding, comparable within an allelic series)","12.3 upbm affinity estimate (log intensity, higher = more binding, comparable within an allelic series)","11.9 upbm affinity estimate (log intensity, higher = more binding, comparable within an allelic series)","12.3 upbm affinity estimate (log intensity, higher = more binding, comparable within an allelic series)"
AAGAGGGG,"11.9 upbm affinity estimate (log intensity, higher = more binding, comparable within an allelic series)","12.2 upbm affinity estimate (log intensity, higher = more binding, comparable within an allelic series)","11.8 upbm affinity estimate (log intensity, higher = more binding, comparable within an allelic series)","12.1 upbm affinity estimate (log intensity, higher = more binding, comparable within an allelic series)"
GCACTCAA,"12.5 upbm affinity estimate (log intensity, higher = more binding, comparable within an allelic series)","12.9 upbm affinity estimate (log intensity, higher = more binding, comparable within an allelic series)","12.4 upbm affinity estimate (log intensity, higher = more binding, comparable within an allelic series)","13 upbm affinity estimate (log intensity, higher = more binding, comparable within an allelic series)"
CCGGCTCA,"9.54 upbm affinity estimate (log intensity, higher = more binding, comparable within an allelic series)","9.64 upbm affinity estimate (log intensity, higher = more binding, comparable within an allelic series)","9.59 upbm affinity estimate (log intensity, higher = more binding, comparable within an allelic series)","9.56 upbm affinity estimate (log intensity, higher = more binding, comparable within an allelic series)"
CTTCTCAA,"11.7 upbm affinity estimate (log intensity, higher = more binding, comparable within an allelic series)","11.9 upbm affinity estimate (log intensity, higher = more binding, comparable within an allelic series)","11.5 upbm affinity estimate (log intensity, higher = more binding, comparable within an allelic series)","11.9 upbm affinity estimate (log intensity, higher = more binding, comparable within an allelic series)"
AGGCGGGC,"9.12 upbm affinity estimate (log intensity, higher = more binding, comparable within an allelic series)","8.97 upbm affinity estimate (log intensity, higher = more binding, comparable within an allelic series)","9.16 upbm affinity estimate (log intensity, higher = more binding, comparable within an allelic series)","9.08 upbm affinity estimate (log intensity, higher = more binding, comparable within an allelic series)"
GCACTACA,"11.7 upbm affinity estimate (log intensity, higher = more binding, comparable within an allelic series)","11.7 upbm affinity estimate (log intensity, higher = more binding, comparable within an allelic series)","11.6 upbm affinity estimate (log intensity, higher = more binding, comparable within an allelic series)","11.9 upbm affinity estimate (log intensity, higher = more binding, comparable within an allelic series)"
AGCTGCGG,"9.39 upbm affinity estimate (log intensity, higher = more binding, comparable within an allelic series)","9.21 upbm affinity estimate (log intensity, higher = more binding, comparable within an allelic series)","9.33 upbm affinity estimate (log intensity, higher = more binding, comparable within an allelic series)","9.45 upbm affinity estimate (log intensity, higher = more binding, comparable within an allelic series)"
CCGCGGTA,"9.81 upbm affinity estimate (log intensity, higher = more binding, comparable within an allelic series)","9.73 upbm affinity estimate (log intensity, higher = more binding, comparable within an allelic series)","9.75 upbm affinity estimate (log intensity, higher = more binding, comparable within an allelic series)","9.9 upbm affinity estimate (log intensity, higher = more binding, comparable within an allelic series)"
CCGGTCGC,"9.53 upbm affinity estimate (log intensity, higher = more binding, comparable within an allelic series)","9.41 upbm affinity estimate (log intensity, higher = more binding, comparable within an allelic series)","9.5 upbm affinity estimate (log intensity, higher = more binding, comparable within an allelic series)","9.51 upbm affinity estimate (log intensity, higher = more binding, comparable within an allelic series)"
CTCTTGAA,"12.5 upbm affinity estimate (log intensity, higher = more binding, comparable within an allelic series)","12.8 upbm affinity estimate (log intensity, higher = more binding, comparable within an allelic series)","12.3 upbm affinity estimate (log intensity, higher = more binding, comparable within an allelic series)","13 upbm affinity estimate (log intensity, higher = more binding, comparable within an allelic series)"
CCGAGACG,"9.51 upbm affinity estimate (log intensity, higher = more binding, comparable within an allelic series)","9.47 upbm affinity estimate (log intensity, higher = more binding, comparable within an allelic series)","9.47 upbm affinity estimate (log intensity, higher = more binding, comparable within an allelic series)","9.44 upbm affinity estimate (log intensity, higher = more binding, comparable within an allelic series)"
ACTCATAG,"11.7 upbm affinity estimate (log intensity, higher = more binding, comparable within an allelic series)","11.8 upbm affinity estimate (log intensity, higher = more binding, comparable within an allelic series)","11.6 upbm affinity estimate (log intensity, higher = more binding, comparable within an allelic series)","11.9 upbm affinity estimate (log intensity, higher = more binding, comparable within an allelic series)"
GCGGGCCC,"9.61 upbm affinity estimate (log intensity, higher = more binding, comparable within an allelic series)","9.54 upbm affinity estimate (log intensity, higher = more binding, comparable within an allelic series)","9.63 upbm affinity estimate (log intensity, higher = more binding, comparable within an allelic series)","9.68 upbm affinity estimate (log intensity, higher = more binding, comparable within an allelic series)"
CGGTTCCA,"9.98 upbm affinity estimate (log intensity, higher = more binding, comparable within an allelic series)","9.95 upbm affinity estimate (log intensity, higher = more binding, comparable within an allelic series)","9.92 upbm affinity estimate (log intensity, higher = more binding, comparable within an allelic series)","10 upbm affinity estimate (log intensity, higher = more binding, comparable within an allelic series)"
CTCAAGCA,"11.8 upbm affinity estimate (log intensity, higher = more binding, comparable within an allelic series)","12.1 upbm affinity estimate (log intensity, higher = more binding, comparable within an allelic series)","11.8 upbm affinity estimate (log intensity, higher = more binding, comparable within an allelic series)","12.2 upbm affinity estimate (log intensity, higher = more binding, comparable within an allelic series)"
CAGTGACC,"9.77 upbm affinity estimate (log intensity, higher = more binding, comparable within an allelic series)","9.84 upbm affinity estimate (log intensity, higher = more binding, comparable within an allelic series)","9.8 upbm affinity estimate (log intensity, higher = more binding, comparable within an allelic series)","9.7 upbm affinity estimate (log intensity, higher = more binding, comparable within an allelic series)"
CGGCTGTA,"9.81 upbm affinity estimate (log intensity, higher = more binding, comparable within an allelic series)","9.8 upbm affinity estimate (log intensity, higher = more binding, comparable within an allelic series)","9.77 upbm affinity estimate (log intensity, higher = more binding, comparable within an allelic series)","9.94 upbm affinity estimate (log intensity, higher = more binding, comparable within an allelic series)"
GATCGGCC,"9.8 upbm affinity estimate (log intensity, higher = more binding, comparable within an allelic series)","9.89 upbm affinity estimate (log intensity, higher = more binding, comparable within an allelic series)","9.87 upbm affinity estimate (log intensity, higher = more binding, comparable within an allelic series)","9.9 upbm affinity estimate (log intensity, higher = more binding, comparable within an allelic series)"
CCCAAACG,"9.71 upbm affinity estimate (log intensity, higher = more binding, comparable within an allelic series)","9.8 upbm affinity estimate (log intensity, higher = more binding, comparable within an allelic series)","9.76 upbm affinity estimate (log intensity, higher = more binding, comparable within an allelic series)","9.88 upbm affinity estimate (log intensity, higher = more binding, comparable within an allelic series)"
GTGAAGGA,"11.6 upbm affinity estimate (log intensity, higher = more binding, comparable within an allelic series)","12 upbm affinity estimate (log intensity, higher = more binding, comparable within an allelic series)","11.5 upbm affinity estimate (log intensity, higher = more binding, comparable within an allelic series)","11.6 upbm affinity estimate (log intensity, higher = more binding, comparable within an allelic series)"
CACCCGTA,"9.75 upbm affinity estimate (log intensity, higher = more binding, comparable within an allelic series)","9.83 upbm affinity estimate (log intensity, higher = more binding, comparable within an allelic series)","9.77 upbm affinity estimate (log intensity, higher = more binding, comparable within an allelic series)","9.74 upbm affinity estimate (log intensity, higher = more binding, comparable within an allelic series)"
GGCGTGCA,"9.59 upbm affinity estimate (log intensity, higher = more binding, comparable within an allelic series)","9.54 upbm affinity estimate (log intensity, higher = more binding, comparable within an allelic series)","9.62 upbm affinity estimate (log intensity, higher = more binding, comparable within an allelic series)","9.63 upbm affinity estimate (log intensity, higher = more binding, comparable within an allelic series)"
GGTCGCCA,"9.68 upbm affinity estimate (log intensity, higher = more binding, comparable within an allelic series)","9.67 upbm affinity estimate (log intensity, higher = more binding, comparable within an allelic series)","9.7 upbm affinity estimate (log intensity, higher = more binding, comparable within an allelic series)","9.8 upbm affinity estimate (log intensity, higher = more binding, comparable within an allelic series)"
AAACCCCC,"9.69 upbm affinity estimate (log intensity, higher = more binding, comparable within an allelic series)","9.77 upbm affinity estimate (log intensity, higher = more binding, comparable within an allelic series)","9.71 upbm affinity estimate (log intensity, higher = more binding, comparable within an allelic series)","9.65 upbm affinity estimate (log intensity, higher = more binding, comparable within an allelic series)"
ATGCGTCC,"9.7 upbm affinity estimate (log intensity, higher = more binding, comparable within an allelic series)","9.56 upbm affinity estimate (log intensity, higher = more binding, comparable within an allelic series)","9.58 upbm affinity estimate (log intensity, higher = more binding, comparable within an allelic series)","9.59 upbm affinity estimate (log intensity, higher = more binding, comparable within an allelic series)"
GCACTCGA,"12.5 upbm affinity estimate (log intensity, higher = more binding, comparable within an allelic series)","13 upbm affinity estimate (log intensity, higher = more binding, comparable within an allelic series)","12.5 upbm affinity estimate (log intensity, higher = more binding, comparable within an allelic series)","13.1 upbm affinity estimate (log intensity, higher = more binding, comparable within an allelic series)"
CTCGAGTA,"12.3 upbm affinity estimate (log intensity, higher = more binding, comparable within an allelic series)","12.6 upbm affinity estimate (log intensity, higher = more binding, comparable within an allelic series)","12.1 upbm affinity estimate (log intensity, higher = more binding, comparable within an allelic series)","12.6 upbm affinity estimate (log intensity, higher = more binding, comparable within an allelic series)"
